# According to PubChem BioAssay (NCATS):
# Results filed as inconclusive are left out. Entries that show only a call come without a potency. Values without a mark were called inactive. The source made the active and inactive calls. Calls come from the whole dose curve; as a rule, active = well fitted curve in the direction sought with a large enough effect; inconclusive = small, poorly fitted or top-dose-only effect, or another doubt; inactive = no such curve, though single readings can be large; an effect the other way counts as inactive or inconclusive.
# Legend:
# [1] = target: Rap guanine nucleotide exchange factor 3 (Homo sapiens) (UniProt O95398); experiment: Confirmatory qHTS for antagonist of cAMP-regulated guanine nucleotide exchange factor 3 (EPAC1) (AID 1645880); details: EPAC1 Rap1B-BODIPY-GDP exchange, fluorescence; activity, negative = inhibition: at 115 µM (top of the series); note: nearly all actives have a fitted effect of over 55% in size
# Rap guanine nucleotide exchange factor 3 (Homo sapiens), sequence (O95398 whole entry, looked up): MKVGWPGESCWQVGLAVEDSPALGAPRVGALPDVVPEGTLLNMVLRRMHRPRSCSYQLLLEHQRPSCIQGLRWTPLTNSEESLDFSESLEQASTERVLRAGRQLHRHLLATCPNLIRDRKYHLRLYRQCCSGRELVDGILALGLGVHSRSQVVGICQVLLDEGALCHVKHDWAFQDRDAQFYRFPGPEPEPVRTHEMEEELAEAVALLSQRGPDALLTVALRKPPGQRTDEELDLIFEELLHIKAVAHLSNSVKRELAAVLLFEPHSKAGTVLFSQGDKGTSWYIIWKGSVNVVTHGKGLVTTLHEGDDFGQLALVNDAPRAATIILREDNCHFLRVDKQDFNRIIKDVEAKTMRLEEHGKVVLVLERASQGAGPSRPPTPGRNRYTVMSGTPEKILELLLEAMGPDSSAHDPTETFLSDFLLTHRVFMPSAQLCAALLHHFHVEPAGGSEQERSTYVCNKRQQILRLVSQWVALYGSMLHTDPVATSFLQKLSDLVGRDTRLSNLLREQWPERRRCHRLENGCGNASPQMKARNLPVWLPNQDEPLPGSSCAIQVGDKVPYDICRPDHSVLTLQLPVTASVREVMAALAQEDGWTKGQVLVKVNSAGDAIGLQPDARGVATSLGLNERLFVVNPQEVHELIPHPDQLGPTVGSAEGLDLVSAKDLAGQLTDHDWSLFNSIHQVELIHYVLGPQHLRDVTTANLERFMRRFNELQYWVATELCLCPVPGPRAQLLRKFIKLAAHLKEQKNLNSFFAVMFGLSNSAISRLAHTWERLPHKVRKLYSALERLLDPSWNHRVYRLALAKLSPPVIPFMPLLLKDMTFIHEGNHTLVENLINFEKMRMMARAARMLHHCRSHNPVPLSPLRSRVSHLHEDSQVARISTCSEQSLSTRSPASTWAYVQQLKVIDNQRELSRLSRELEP
# How it was run: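 Released BODIPY-GDP fluoresces less than Rap1-bound BODIPY-GDP; the signal is followed at 480/540 nm at 5-min intervals over 30 min, after 5 min at room temperature. Reactions contain 100 nM EPAC1, 250 nM RAP1B-BODIPY-GDP and 50 uM GDP; results are normalized to ATA and DMSO.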
# [2] = target: Rap guanine nucleotide exchange factor 3 (Homo sapiens) (UniProt O95398); experiment: Confirmatory qHTS for agonist of cAMP-regulated guanine nucleotide exchange factor 3 (EPAC1) (AID 1645881); note: nearly all actives have a fitted effect of over 75% in size;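 for activation: EPAC1 catalysed release of BODIPY-GDP from Rap1B seen as fluorescence loss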
# [3] = target: Rap guanine nucleotide exchange factor 4 (Homo sapiens) (UniProt Q8WZA2); experiment: Confirmatory qHTS for agonist of cAMP-regulated guanine nucleotide exchange factor 4 (EPAC2) (AID 1645884);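 note: nucleotide exchange releases bodipy-GDP from Rap1 and this lowers its fluorescence; nearly all actives have a fitted effect of over 65% in size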
# Rap guanine nucleotide exchange factor 4 (Homo sapiens), sequence (Q8WZA2 whole entry, looked up): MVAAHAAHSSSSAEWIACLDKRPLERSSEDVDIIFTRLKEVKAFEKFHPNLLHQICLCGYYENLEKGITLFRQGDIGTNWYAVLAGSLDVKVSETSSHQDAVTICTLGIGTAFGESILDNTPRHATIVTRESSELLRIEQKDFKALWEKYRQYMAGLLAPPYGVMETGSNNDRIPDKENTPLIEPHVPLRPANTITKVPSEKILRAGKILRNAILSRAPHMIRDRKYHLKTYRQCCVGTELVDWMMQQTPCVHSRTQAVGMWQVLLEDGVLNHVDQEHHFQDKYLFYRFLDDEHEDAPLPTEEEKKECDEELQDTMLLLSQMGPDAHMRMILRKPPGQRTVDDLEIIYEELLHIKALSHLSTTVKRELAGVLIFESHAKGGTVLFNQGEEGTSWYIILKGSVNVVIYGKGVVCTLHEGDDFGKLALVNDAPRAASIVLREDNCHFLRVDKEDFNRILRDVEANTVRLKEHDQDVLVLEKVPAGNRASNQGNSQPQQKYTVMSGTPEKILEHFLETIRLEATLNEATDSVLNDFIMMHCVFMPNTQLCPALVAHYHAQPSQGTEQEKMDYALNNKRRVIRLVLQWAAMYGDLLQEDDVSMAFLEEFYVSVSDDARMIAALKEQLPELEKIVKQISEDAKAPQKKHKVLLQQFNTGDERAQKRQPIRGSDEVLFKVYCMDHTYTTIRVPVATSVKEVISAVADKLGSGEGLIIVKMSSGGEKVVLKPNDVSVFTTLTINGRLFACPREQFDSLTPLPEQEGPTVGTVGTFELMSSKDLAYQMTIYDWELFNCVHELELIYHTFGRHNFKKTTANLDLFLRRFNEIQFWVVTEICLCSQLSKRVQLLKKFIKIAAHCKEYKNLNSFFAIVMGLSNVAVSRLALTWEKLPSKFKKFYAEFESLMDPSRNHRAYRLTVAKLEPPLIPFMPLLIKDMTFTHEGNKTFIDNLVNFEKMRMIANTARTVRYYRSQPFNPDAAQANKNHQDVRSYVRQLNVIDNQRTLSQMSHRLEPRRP
# [4] = target: Rap guanine nucleotide exchange factor 4 (Homo sapiens) (UniProt Q8WZA2); experiment: Confirmatory qHTS for antagonist of cAMP-regulated guanine nucleotide exchange factor 4 (EPAC2) (AID 1645885); note: nearly all actives have a fitted effect of over 25% in size
# [5] = target: Rap guanine nucleotide exchange factor 3 (Homo sapiens) (UniProt O95398); experiment: Counterscreen qHTS for agonist of cAMP-regulated guanine nucleotide exchange factor 3 (EPAC1) (AID 1645889); note: nearly all actives have a fitted effect of over 40% in size
# How it was run: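 Measured: fluorescence of BODIPY-GDP bound to Rap1B, which falls as exchange proceeds. Conditions include 50 uM competing GDP, 5 and 30 min reads, and a later cAMP challenge for antagonist detection.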
# [6] = target: Tumor susceptibility gene 101 protein (Homo sapiens) (UniProt Q99816); experiment: qHTS Assay for Iinhibitors of HIV-1 Budding by Blocking the Interaction of PTAP/TSG101: Hit Validation (AID 651600); note: nearly all actives have a fitted effect of over 70% in size
# Tumor susceptibility gene 101 protein (Homo sapiens), sequence (Q99816 whole entry, looked up, the tested form may be a part): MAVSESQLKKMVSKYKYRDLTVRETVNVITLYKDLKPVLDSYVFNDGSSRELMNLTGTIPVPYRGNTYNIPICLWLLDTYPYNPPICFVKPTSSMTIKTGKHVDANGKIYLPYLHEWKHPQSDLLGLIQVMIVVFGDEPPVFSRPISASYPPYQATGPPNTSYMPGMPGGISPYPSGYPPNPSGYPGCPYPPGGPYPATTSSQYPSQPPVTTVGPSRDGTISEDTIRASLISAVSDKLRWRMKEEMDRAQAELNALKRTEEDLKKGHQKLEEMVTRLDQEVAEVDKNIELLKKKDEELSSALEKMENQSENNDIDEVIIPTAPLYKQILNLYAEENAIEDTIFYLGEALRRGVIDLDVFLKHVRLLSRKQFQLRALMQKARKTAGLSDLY
# How it was run: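 Tsg101 binding domain 10 uM + FITC-PTAP peptide 50 nM (final), 10 mM HEPES pH 7.5/0.15 M NaCl/0.01% Tween 20/3 mM EDTA/0.1 mM TCEP; 20 min RT; FP read, FITC filters.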
# Potency is the fitted concentration of half-maximal effect.
SMILES,Potency [1],Potency [2],Potency [3],Potency [4],Potency [5],activation [3],activation [5],Potency [6]
COc1ccc(C)cc1NC(=O)c1ccccc1NS(=O)(=O)c1ccc(Cl)s1,75.7 µM (active),inactive,inactive,inactive,inactive,,,
COc1cc(CCc2ccccc2)c(C(=O)O)c(O)c1C/C=C(/C)CCC=C(C)C,42.6 µM (active),inactive,inactive,75.7 µM (active),inactive,,,
Brc1ccc(N/N=C(/N=Nc2nn[nH]n2)c2ccccc2)cc1,33.8 µM (active),inactive,inactive,inactive,inactive,,,
O=C(COC(=O)COc1ccc(Cl)cc1Cl)NC1CCCC1,inactive,inactive,,inactive,,"9.18% [at 17.1 µM, percent relative to cAMP agonist control]",-1.05% [at 30.8 µM],
O=[N+]([O-])c1ccc(N/N=C2/CCCCC2c2ccccn2)cc1 (configuration not stated),inactive,inactive,,inactive,,"2.03% [at 17.1 µM, percent relative to cAMP agonist control]",-3.04% [at 30.8 µM],
Cc1ccc(CNC(=O)COc2ccc(C(=O)c3ccc(F)cc3)cc2)cc1,inactive,inactive,inactive,inactive,inactive,,,
O=S(=O)(Nc1nc2ccccc2nc1Nc1cccc(S(=O)(=O)N2CCCCC2)c1)c1ccccc1,56.2 µM (active),inactive,,inactive,,"6.04% [at 17.1 µM, percent relative to cAMP agonist control]",25.8% [at 30.8 µM],
O=C1c2cccc3c(O)ccc(c23)C(=O)N1Cc1ccccc1,inactive,89.1 µM (active),100 µM (active),75.7 µM (active),39.8 µM (active),,,2.59 µM (active)
Cc1cc2ccccn2c1C(=O)c1cccc(F)c1,inactive,inactive,inactive,inactive,inactive,,,
Cc1ccc(-c2c3c(=O)n(C)c(=O)n(C)c3c3c(C(F)(F)F)nc4ccccc4n23)cc1,inactive,inactive,inactive,inactive,inactive,,,
CC(C)(C)c1c(Cl)c(O)c(-c2ccccc2)c(=O)n1-c1ccccc1,23.9 µM (active),inactive,inactive,inactive,inactive,,,
Cc1cc(/C=C2\SC(=S)NC2=O)cc(C)c1O,33.8 µM (active),inactive,inactive,0.675 µM (active),inactive,,,
COc1cc(NC(=O)c2cnc(N)s2)cc(C(=O)Nc2cccc(C(F)(F)F)c2)c1,12.6 µM (active),inactive,,inactive,,"5.57% [at 17.1 µM, percent relative to cAMP agonist control]",16.6% [at 30.8 µM],
CCN1CCN(C2=CC3=CC(=C(C#N)C#N)CCC3CC2)CC1 (configuration not stated),inactive,79.4 µM (active),100 µM (active),67.5 µM (active),10 µM (active),,,
CCOc1cc(/C=C2/SC(=S)NC2=O)ccc1OC(=O)c1ccco1,37.9 µM (active),inactive,inactive,16.9 µM (active),inactive,,,
CCC(CC)C(=O)N1c2ccccc2C(C)(c2ccccc2)CC1(C)C (configuration not stated),inactive,inactive,inactive,inactive,inactive,,,
O=C(O)CCn1cc(C2CC(c3ccccc3)=NN2c2ccccc2)c(-c2ccccc2)n1 (configuration not stated),inactive,inactive,inactive,inactive,inactive,,,
O=C1/C(=C/c2ccc(O)c(O)c2)SC(=S)N1Nc1ccccc1,16.9 µM (active),inactive,inactive,inactive,inactive,,,
Nc1ccc2cc3[nH]c4cc(N)ccc4c3nc2c1,inactive,100 µM (active),100 µM (active),inactive,63.1 µM (active),,,0.366 µM (active)
C=CCN(CC=C)Cc1cc(=O)oc2cc(OC)c(Cl)cc12,inactive,inactive,,inactive,,"3.78% [at 17.1 µM, percent relative to cAMP agonist control]",20.9% [at 30.8 µM],
Cc1cc(OC(C)C(=O)NCc2ccccn2)c2c(C)c(Cc3ccccc3)c(=O)oc2c1 (configuration not stated),47.8 µM (active),inactive,inactive,inactive,inactive,,,
Cc1cc(C)n(CCOc2ccc(Br)cc2)n1,inactive,inactive,,inactive,,"1.04% [at 17.1 µM, percent relative to cAMP agonist control]",4.02% [at 30.8 µM],
O=S(=O)(O)c1cc(O)c(N=Nc2ccc(O)cc2O)c2ccccc12,37.9 µM (active),inactive,inactive,21.3 µM (active),inactive,,,
COc1ccc(CCNc2oc(-c3ccc(C)cc3)nc2C#N)cc1OC,inactive,inactive,,inactive,,"5.59% [at 17.1 µM, percent relative to cAMP agonist control]",26.9% [at 30.8 µM],
